Measurements from ChEMBL document CHEMBL1157539, “Thousands of chemical starting points for antimalarial lead identification” (Nature, 2010).

Tests used:
Assay type in all cases: functional
Plasmodium falciparum [1] = test: GSK_TCMDC: Inhibition of Plasmodium falciparum 3D7 in whole red blood cells, using parasite LDH activity as an index of growth. Test compounds present at 2uM
Plasmodium falciparum [2] = test: GSK_TCMDC: Inhibition of Plasmodium falciparum Dd2 in whole red blood cells, using parasite LDH activity as an index of growth. Test compounds present at 2uM
HepG2 = test: GSK_TCMDC: Percent inhibition of human HepG2 cell line. Test compounds present at 10uM.

Compound: CCCCCCCCS(=O)(=O)NCCCC1CCN(CCCCCNC(=O)C=Cc2ccc(Cl)c(Cl)c2)CC1
- Inhibition (Plasmodium falciparum [1]): 91%
- Inhibition (Plasmodium falciparum [2]): 26%
- Inhibition (HepG2): 100%

Compound: CCS(=O)(=O)Nc1ccc2c(c1)/C(=C(/Nc1ccc(CN3CCCCC3)cc1)c1ccccc1)C(=O)N2 [HESPERADIN]
- Inhibition (Plasmodium falciparum [1]): 87%
- Inhibition (Plasmodium falciparum [2]): 74%
- Inhibition (HepG2): 53%

Compound: C=CCc1ccccc1OCC(O)CN(C1CCCCC1)C1CCCCC1.Cl (stereo not drawn)
- Inhibition (Plasmodium falciparum [1]): 93%
- Inhibition (Plasmodium falciparum [2]): 84%
- Inhibition (HepG2): 50%

Compound: O=C(/C=C/c1ccc(Cl)cc1)NCCCCCN1CCCC(C(=O)Nc2cccc(Cl)c2)C1 (stereo not drawn)
- Inhibition (Plasmodium falciparum [1]): 96%
- Inhibition (Plasmodium falciparum [2]): 4%
- Inhibition (HepG2): 21%

Compound: CC(C)Cn1c(N)cc(=O)n(C)c1=O
- Inhibition (Plasmodium falciparum [1]): 100%
- Inhibition (Plasmodium falciparum [2]): 0%
- Inhibition (HepG2): 3%

Compound: I.N=C(N)NCC=C(c1ccccc1)c1ccccc1
- Inhibition (Plasmodium falciparum [1]): 94%
- Inhibition (Plasmodium falciparum [2]): 83%
- Inhibition (HepG2): 9%

Compound: CC(C)NCc1ccc(-c2cccc(NC(=O)c3cccc(Cl)c3)c2)cc1.O=C(O)C(F)(F)F
- Inhibition (Plasmodium falciparum [1]): 100%
- Inhibition (Plasmodium falciparum [2]): 87%
- Inhibition (HepG2): 24%

Compound: CN(C)Cc1cc(Nc2ccnc3cc(Cl)ccc23)ccc1O.Cl
- Inhibition (Plasmodium falciparum [1]): 100%
- Inhibition (Plasmodium falciparum [2]): 100%
- Inhibition (HepG2): 36%

Compound: O=C(Nc1cn(-c2ccc(OCc3cccc(F)c3)c(Cl)c2)c2ncncc12)c1ccncc1
- Inhibition (Plasmodium falciparum [1]): 100%
- Inhibition (Plasmodium falciparum [2]): 81%
- Inhibition (HepG2): 13%

Compound: COc1ccc(S(=O)(=O)N2CCCC(C)C2)cc1N1CCN(C(=O)c2ccc([N+](=O)[O-])o2)CC1 (stereo not drawn)
- Inhibition (Plasmodium falciparum [1]): 94%
- Inhibition (Plasmodium falciparum [2]): 4%
- Inhibition (HepG2): 0%

Compound: COc1cc2nc(N3CCC(CNC(=O)c4ccc(-c5ccc(C(=O)N(C)C)cc5OCCO)cc4)CC3)nc(N)c2cc1OC
- Inhibition (Plasmodium falciparum [1]): 100%
- Inhibition (Plasmodium falciparum [2]): 8%
- Inhibition (HepG2): 0%

Compound: CC(C)(C)COC(=O)c1ccc(NC(=O)N[C@@H](Cc2ccc(O)cc2)C(=O)NC2CCN(Cc3ccc(O)cc3)C2)cc1.O=C(O)C(F)(F)F (stereo partly drawn)
- Inhibition (Plasmodium falciparum [1]): 94%
- Inhibition (Plasmodium falciparum [2]): 21%
- Inhibition (HepG2): 3%

Compound: COc1cc(Cc2cnc(N)nc2N)cc(OC)c1OC [TRIMETHOPRIM]
- Inhibition (Plasmodium falciparum [1]): 88%
- Inhibition (Plasmodium falciparum [2]): 2%
- Inhibition (HepG2): 0%

Compound: COc1ccc2nc(Nc3nc4cnccc4[nH]3)sc2c1
- Inhibition (Plasmodium falciparum [1]): 88%
- Inhibition (Plasmodium falciparum [2]): 26%
- Inhibition (HepG2): 8%

Compound: CCCCCCNC(=O)C(N)CCCC(N)C(=O)NCCCCCC.Cc1ccc(S(=O)(=O)O)cc1 (stereo not drawn)
- Inhibition (Plasmodium falciparum [1]): 99%
- Inhibition (Plasmodium falciparum [2]): 0%
- Inhibition (HepG2): 0%

Compound: COc1ccc(Cc2c(N)nc3nc(N)nc(N)c3c2C)cc1.Cl
- Inhibition (Plasmodium falciparum [1]): 94%
- Inhibition (Plasmodium falciparum [2]): 3%
- Inhibition (HepG2): 64%

Compound: O=C(Nc1ccc(-c2cccc(-c3nc4cc(C(F)(F)F)ccc4[nH]3)c2)cc1)c1ccc(=O)[nH]n1
- Inhibition (Plasmodium falciparum [1]): 87%
- Inhibition (Plasmodium falciparum [2]): 13%
- Inhibition (HepG2): 72%

Compound: COc1ccc(C(C(=O)NC2CCN(C[C@H](O)c3ccnc4ccc(OC)cc34)CC2)N2CCN(c3ccc([N+](=O)[O-])cc3)CC2)cc1 (stereo partly drawn)
- Inhibition (Plasmodium falciparum [1]): 99%
- Inhibition (Plasmodium falciparum [2]): 80%
- Inhibition (HepG2): 17%

Compound: CC(C)N(CCOc1ccc2c(c1)N(C(=O)Nc1cc(Br)cc(C(F)(F)F)c1)CC2)C(C)C.O=C(O)C(F)(F)F
- Inhibition (Plasmodium falciparum [1]): 100%
- Inhibition (Plasmodium falciparum [2]): 100%
- Inhibition (HepG2): 8%

Compound: CCCCCCCCc1c(C)nc(C)c(I)c1O
- Inhibition (Plasmodium falciparum [1]): 91%
- Inhibition (Plasmodium falciparum [2]): 77%
- Inhibition (HepG2): 5%

Compound: O=C(Nc1ccc(-c2csc3nccn23)cc1)c1ccc(Cl)cc1
- Inhibition (Plasmodium falciparum [1]): 100%
- Inhibition (Plasmodium falciparum [2]): 50%
- Inhibition (HepG2): 54%
